The supplement of paper PMC6897291
Where a name gives a salt, the structure may show the parent alone.

Assays:
[1] = test system: U-2932; assay: growth inhibition by drug alone (1 - RLU/untreated control) (fraction); higher = stronger inhibition; conditions: 177Lu-lilotomab satetraxetan 0 ug/ml
In short: (§1)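 With or without 18 h pretreatment by a radiolabelled anti-CD37 antibody conjugate (~600 MBq/mg; 0.5 µg/ml RIVA, 1 µg/ml U-2932), RIVA and U-2932 cells were washed and plated at 3,000 cells/well. Pre-printed compound doses were 10/100 nM for RIVA and 10/1,000 nM for U-2932. Growth inhibition uses RealTime-Glo RLU relative to the untreated no-drug wells. The calculation is 1 − RLU/mean of 48 such wells per plate, with reads daily from day 3 after 1 h at 37°C.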

[2] = test system: RIVA; assay: as above; conditions: 177Lu-lilotomab satetraxetan 0 ug/ml
In short: as §1

[3] = test system: U-2932; assay: growth inhibition by drug plus 177Lu-lilotomab satetraxetan (1 - RLU/untreated control) (fraction); higher = stronger inhibition; conditions: 177Lu-lilotomab satetraxetan 1 ug/ml
In short: as §1

[4] = test system: RIVA; assay: as above; conditions: 177Lu-lilotomab satetraxetan 0.5 ug/ml
In short: as §1

Structure (SMILES)	growth inhibition by drug alone ([1]; 10 nM, time (day): 3)	growth inhibition by drug alone ([1]; 10 nM, time (day): 4)	growth inhibition by drug alone ([1]; 10 nM, time (day): 5)	growth inhibition by drug alone ([1]; 10 nM, time (day): 6)	growth inhibition by drug alone ([1]; 1000 nM, time (day): 3)	growth inhibition by drug alone ([1]; 1000 nM, time (day): 4)	growth inhibition by drug alone ([1]; 1000 nM, time (day): 5)	growth inhibition by drug alone ([1]; 1000 nM, time (day): 6)	growth inhibition by drug alone ([2]; 10 nM, time (day): 3)	growth inhibition by drug alone ([2]; 10 nM, time (day): 4)	growth inhibition by drug alone ([2]; 10 nM, time (day): 5)	growth inhibition by drug alone ([2]; 10 nM, time (day): 6)	growth inhibition by drug alone ([2]; 100 nM, time (day): 3)	growth inhibition by drug alone ([2]; 100 nM, time (day): 4)	growth inhibition by drug alone ([2]; 100 nM, time (day): 5)	growth inhibition by drug alone ([2]; 100 nM, time (day): 6)	growth inhibition by drug plus 177Lu-lilotomab satetraxetan ([3]; 10 nM, time (day): 3)	growth inhibition by drug plus 177Lu-lilotomab satetraxetan ([3]; 10 nM, time (day): 4)	growth inhibition by drug plus 177Lu-lilotomab satetraxetan ([3]; 10 nM, time (day): 5)	growth inhibition by drug plus 177Lu-lilotomab satetraxetan ([3]; 10 nM, time (day): 6)	growth inhibition by drug plus 177Lu-lilotomab satetraxetan ([3]; 1000 nM, time (day): 3)	growth inhibition by drug plus 177Lu-lilotomab satetraxetan ([3]; 1000 nM, time (day): 4)	growth inhibition by drug plus 177Lu-lilotomab satetraxetan ([3]; 1000 nM, time (day): 5)	growth inhibition by drug plus 177Lu-lilotomab satetraxetan ([3]; 1000 nM, time (day): 6)	growth inhibition by drug plus 177Lu-lilotomab satetraxetan ([4]; 10 nM, time (day): 3)	growth inhibition by drug plus 177Lu-lilotomab satetraxetan ([4]; 10 nM, time (day): 4)	growth inhibition by drug plus 177Lu-lilotomab satetraxetan ([4]; 10 nM, time (day): 5)	growth inhibition by drug plus 177Lu-lilotomab satetraxetan ([4]; 10 nM, time (day): 6)	growth inhibition by drug plus 177Lu-lilotomab satetraxetan ([4]; 100 nM, time (day): 3)	growth inhibition by drug plus 177Lu-lilotomab satetraxetan ([4]; 100 nM, time (day): 4)	growth inhibition by drug plus 177Lu-lilotomab satetraxetan ([4]; 100 nM, time (day): 5)	growth inhibition by drug plus 177Lu-lilotomab satetraxetan ([4]; 100 nM, time (day): 6)
CCOC(=O)[C@@H](C)Oc1cccc2c(=O)n(CC(=O)Nc3ccc4c(c3)OCCO4)ccc12	-0.0226	-0.00751	0.0431	0.176	-0.114	-0.0578	-0.0945	-0.15	-0.12	-0.131	-0.182	-0.361	0.0368	-0.0449	-0.0731	-0.142	-0.0102	0.0168	0.0306	0.145	-0.139	-0.0327	-0.0266	-0.0505	0.384	0.517	0.542	0.536	0.305	0.424	0.427	0.414
CCN[C@H]1C[C@H](C)S(=O)(=O)c2sc(S(N)(=O)=O)cc21 [Dorzolamide HCL]	-0.0781	-0.0488	-0.0257	0.0748	0.15	0.182	0.141	0.205	-0.103	-0.133	-0.166	-0.25	-0.0335	-0.0982	-0.134	-0.179	-0.0513	-0.0344	-0.00192	0.152	0.0973	0.164	0.191	0.279	0.311	0.443	0.471	0.489	0.267	0.375	0.389	0.37
Oc1cccc(-c2nc(N3CCOCC3)c3oc4ncccc4c3n2)c1	0.191	0.128	-0.0145	-0.0687	0.836	0.879	0.891	0.894	0.135	0.0735	0.0557	-0.0131	0.762	0.695	0.667	0.585	0.125	0.138	0.171	0.231	0.633	0.625	0.627	0.655	0.54	0.556	0.562	0.572	0.837	0.831	0.827	0.824
CCC(C)n1ncn(-c2ccc(N3CCN(c4ccc(OCC5COC(Cn6cncn6)(c6ccc(Cl)cc6Cl)O5)cc4)CC3)cc2)c1=O (centres undefined) [Itraconazole (Sporanox)]	0.0829	0.0704	0.0582	-0.11	0.0952	0.087	0.0678	-0.00563	-0.0197	0.0654	-0.0473	-0.325	-0.037	0.0162	0.00541	-0.0886	0.0224	0.0823	0.142	0.126	0.102	0.147	0.188	0.311	0.61	0.642	0.66	0.668	0.407	0.522	0.541	0.559
CC(C)(C#N)c1cc(Cn2cncn2)cc(C(C)(C)C#N)c1 [Anastrozole]	0.105	0.0583	0.0212	-0.021	0.0109	0.046	-0.0146	-0.259	0.0128	-0.01	-0.0521	-0.213	-0.0495	-0.0262	-0.0644	-0.17	0.0156	0.039	0.0695	0.0754	-0.103	0.0124	-0.0136	-0.0141	0.481	0.583	0.593	0.583	0.423	0.506	0.523	0.499
COc1cc(OC2CCN(C)CC2)ccc1Nc1ncc2c(n1)n(C1CCCC1)c(=O)n2C	-0.0462	-0.0489	-0.0615	-0.034	-0.165	-0.184	-0.206	-0.247	-0.233	-0.291	-0.358	-0.453	-0.524	-0.553	-0.545	-0.66	-0.087	-0.0366	0.0152	0.102	-0.121	-0.0709	-0.0115	0.128	0.539	0.578	0.601	0.587	0.355	0.432	0.453	0.479
CS(=O)(=O)c1cccc(CNc2nc(Nc3ccc4c(c3)CCC(=O)N4)ncc2C(F)(F)F)c1	0.0502	0.00856	-0.0018	0.0705	-0.0504	-0.0365	-0.0145	0.085	-0.0802	-0.0828	-0.0817	-0.0957	-0.0969	-0.126	-0.181	-0.218	-0.0177	0.0519	0.101	0.199	0.0169	0.0857	0.144	0.314	0.467	0.549	0.572	0.567	0.206	0.328	0.352	0.383
Cc1cccc(-c2[nH]c(C(C)(C)C)nc2-c2ccc3nccnc3c2)n1	0.121	0.0591	-0.0391	-0.0718	0.0282	0.0616	0.0184	-0.0529	-0.0404	-0.00935	-0.0953	-0.422	-0.418	-0.28	-0.32	-0.559	0.0382	0.108	0.172	0.201	0.0486	0.0781	0.126	0.19	0.595	0.633	0.644	0.65	0.316	0.428	–	–
